Values without a mark were called inactive. Records with an inconclusive call do not appear. A call without a number means that no potency is given here. The source made the active and inactive calls. Calls come from the whole dose curve; as a rule, active = well fitted curve in the direction sought with a large enough effect; inconclusive = small, poorly fitted or top-dose-only effect, or another doubt; inactive = no such curve, though single readings can be large; an effect the other way counts as inactive or inconclusive.

System in one assay: not listed separately
As to the kind of experiment: Primary fluorescence-based thiol-reactive (MSTI) qHTS assay for identification of artifact compounds. (AID 1845221). Note: nearly all actives have a fitted effect of over 65% in size. Note: potency is the fitted concentration of half-maximal effect. To be noted: MSTI thiol-reactivity probe, 1 h; series mostly up to 53.8 µM. The method in brief:
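qHTS titration of compound; 4 uM MSTI, PBS pH 7.4, 2% DMSO; 1 h RT, dark; fluorescence 525/598 nm; normalized to Acetyl-MSTI and MSTI; 4-parameter Hill fit.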
For orientation: qHTS replaces the single test concentration by a dilution series.
As to `c1ccc2c(CCNc3ccc(Nc4ccncc4)cc3)c[nH]c2c1`, the Potency is 2670 nM (active).
On to `O=C(O)CCCc1c[nH]c2ccccc12`, for which the Potency result is “inactive”.
On to `COc1ccc(-c2cc3c(C)nc(N)nc3n(C3CCC(OCCO)CC3)c2=O)cn1` (stereo not drawn), for which the Potency result was “inactive”.
The same measure, in the same setting: under `CNC(=O)c1ccccc1Nc1nc(Nc2ccc(N3CCOCC3)cc2OC)ncc1Cl` stands 1890 nM (active); under `COc1cc(-c2nn(C3CCC(N4CCN(C(C)=O)CC4)CC3)c3ncnc(N)c23)ccc1NC(=O)c1cc2ccccc2n1C` (stereo not drawn), “inactive”; under `COC(=O)Nc1ccc(-c2nc(N3CCOCC3)c3cnn(C4CCN(Cc5cccnc5)CC4)c3n2)cc1`, “inactive”.
Regarding `Cc1cn2c(-c3cn[nH]c3)cnc2c(Nc2ccc(C(=O)N3CCNCC3)cc2F)n1`, the Potency result was “inactive”.
On to `COc1cccc(Nc2c(C(N)=O)cnc3c(C)cc(S(=O)(=O)c4cccc(C(=O)N(C)C)c4)cc23)c1`, for which the Potency entry was “inactive”.
The same measure, in the same setting: under `C[C@@H]1COC(Nc2ccc3ncnc(Nc4ccc(OCc5nccs5)c(Cl)c4)c3c2)=N1` stands “inactive”; under `Cc1cc(Nc2ncnc3ccc(-c4ccc(CNCCS(C)(=O)=O)o4)cc23)ccc1Oc1ccn2ncnc2c1`, “inactive”.
On to `COC(=O)Nc1nc2ccc(C(=O)c3ccc(F)cc3)cc2[nH]1`, for which the Potency result was “inactive”.
For `CC(C)c1cc(C(=O)N2Cc3ccc(CN4CCN(C)CC4)cc3C2)c(O)cc1O`, the Potency entry was “inactive”.

A further assay relates to Nanoluciferase (engineered Oplophorus gracilirostris luciferase). Put plainly: Primary Nanoluciferase (NLuc) qHTS assay for identification of artifact compounds. (AID 1845222).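 Note: NLuc secreted into diluted conditioned medium of S16 cells.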 To be noted: NLuc-conditioned medium, Nano-Glo luminescence, 5 min; series mostly up to 54.1 µM. The method in brief: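 qHTS format, against NLuc in S16 cell-conditioned medium. Nano-Glo substrate 1:100 was added after 15 min at room temperature. Luminescence was taken after a further 5 min.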
Consider `COc1ccc(-c2cc3c(C)nc(N)nc3n(C3CCC(OCCO)CC3)c2=O)cn1` (stereo not drawn), for which the Potency entry is “inactive”.
Consider `Cc1ccc(CN2CCNCC2)cc1NC(=O)CNc1ccc(F)c(F)c1`, for which the Potency entry is “inactive”.
In the case of `COc1cc(-c2nn(C3CCC(N4CCN(C(C)=O)CC4)CC3)c3ncnc(N)c23)ccc1NC(=O)c1cc2ccccc2n1C` (stereo not drawn), the Potency result is “inactive”.
For the compound `COC(=O)Nc1ccc(-c2nc(N3CCOCC3)c3cnn(C4CCN(Cc5cccnc5)CC4)c3n2)cc1`, the Potency entry was “inactive”.
For `COc1cccc(Nc2c(C(N)=O)cnc3c(C)cc(S(=O)(=O)c4cccc(C(=O)N(C)C)c4)cc23)c1`, the Potency entry is “inactive”.
With `C=CC(=O)N1CCC[C@@H](n2nc(-c3ccc(Oc4ccccc4)cc3)c3c(N)ncnc32)C1`, the Potency result is “inactive”.
Consider `Cc1c(Cn2c(C)nc3c(C(=O)O)cc(N4CCOCC4)cc32)cccc1C(F)(F)F`, for which the Potency entry is “inactive”.

System in a further assay: not listed separately
Put plainly: Primary redox qHTS assay for identification of artifact compounds. (AID 1845223). To be noted: Amplex Red/HRP redox cycling with DTT, fluorescence; series mostly up to 53.8 µM. The method in brief: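 Redox-cycling detection via DTT (250 uM final) oxidation coupled to Amplex Red (25 uM)/HRP (250 mU/mL) in HBSS. 15 min preincubation plus 30 min after DTT, room temperature. Ex/Em 525/598 nm; 4-parameter Hill fit against DMSO and 10 uM DA3003.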
Take `c1ccc2c(CCNc3ccc(Nc4ccncc4)cc3)c[nH]c2c1`: the Potency entry is “inactive”.
With `O=C(O)CCCc1c[nH]c2ccccc12`, the Potency entry is “inactive”.
As for `COc1ccc(-c2cc3c(C)nc(N)nc3n(C3CCC(OCCO)CC3)c2=O)cn1` (stereo not drawn), the Potency entry is “inactive”.
As for `CNC(=O)c1ccccc1Nc1nc(Nc2ccc(N3CCOCC3)cc2OC)ncc1Cl`, the Potency entry was “inactive”.
For the compound `COc1cc(-c2nn(C3CCC(N4CCN(C(C)=O)CC4)CC3)c3ncnc(N)c23)ccc1NC(=O)c1cc2ccccc2n1C` (stereo not drawn), the Potency entry was “inactive”.
For the compound `COC(=O)Nc1ccc(-c2nc(N3CCOCC3)c3cnn(C4CCN(Cc5cccnc5)CC4)c3n2)cc1`, the Potency result was “inactive”.
Consider `CC1COC2(CCN(c3nc(=O)c4cc(C(F)(F)F)cc([N+](=O)[O-])c4s3)CC2)O1` (stereo not drawn), for which the Potency entry is “inactive”.
On the same count and under the same terms, under `Cc1cn2c(-c3cn[nH]c3)cnc2c(Nc2ccc(C(=O)N3CCNCC3)cc2F)n1` stands “inactive”.
As to `COc1cccc(Nc2c(C(N)=O)cnc3c(C)cc(S(=O)(=O)c4cccc(C(=O)N(C)C)c4)cc23)c1`, the Potency entry was “inactive”.
Still for that read-out and setting: the value for `C[C@@H]1COC(Nc2ccc3ncnc(Nc4ccc(OCc5nccs5)c(Cl)c4)c3c2)=N1` was “inactive”; that for `C=CC(=O)N1CCC[C@@H](n2nc(-c3ccc(Oc4ccccc4)cc3)c3c(N)ncnc32)C1` was “inactive”; that for `Cc1cc(Nc2ncnc3ccc(-c4ccc(CNCCS(C)(=O)=O)o4)cc23)ccc1Oc1ccn2ncnc2c1` was “inactive”.
Take `COC(=O)Nc1nc2ccc(C(=O)c3ccc(F)cc3)cc2[nH]1`: the Potency entry is “inactive”.
As to `CC(C)c1cc(C(=O)N2Cc3ccc(CN4CCN(C)CC4)cc3C2)c(O)cc1O`, the Potency entry was “inactive”.
Same read-out and setting: the value for `Cc1c(Cn2c(C)nc3c(C(=O)O)cc(N4CCOCC4)cc32)cccc1C(F)(F)F` was “inactive”.

System in a further assay: not listed separately
Put plainly: Quantitative High-Throughput drug screen in 47 multiple myeloma cell lines against the NCATS MIPE library collection: FR4_PLB cell viability assay (AID 1918924; note: nearly all actives have a fitted effect of over 35% in size; note: potency is the fitted concentration of half-maximal effect). To be noted: FR4_PLB myeloma cells viability, CellTiter-Glo ATP, 48 h; series mostly up to 45.8 µM. The method in brief:
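We plated 500 myeloma cells per well, pinned in MIPE 4.0 compounds, and incubated for 48 hours at 37C. ATP was then quantified with CellTiter-Glo, with DMSO and media-only wells defining 100% and 0%.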
For orientation: ATP-based viability assays read luminescence as a measure of living cells.
Consider `c1ccc2c(CCNc3ccc(Nc4ccncc4)cc3)c[nH]c2c1`, for which the Potency result is “inactive”.
`CC(=O)OCC(=O)[C@@]1(O)[C@H](C)C[C@H]2[C@@H]3C=C(C)C4=Cc5c(cnn5-c5ccccc5)C[C@]4(C)[C@@H]3[C@@H](O)C[C@@]21C`: the Potency is 14800 nM (active).
With `Nc1nc(-c2nn(Cc3ccccc3F)c3ncccc23)nc(N)c1N1CCOCC1`, the Potency entry is “inactive”.
For the compound `COc1ccc(-c2cc3c(C)nc(N)nc3n(C3CCC(OCCO)CC3)c2=O)cn1` (stereo not drawn), the Potency is 33.2 nM (active).
As for `CN1CCN(c2cc(C(=O)Nc3ccc4c(c3)-c3c(c(C(N)=O)nn3-c3ccc(F)cc3)CC4)c(Cl)cn2)CC1`, the Potency was 16600 nM (active).
As to `COc1ccc(CC2c3cc(OC)c(OC)cc3CC[N+]2(C)CCC(=O)OCCCCCOC(=O)CC[N+]2(C)CCc3cc(OC)c(OC)cc3C2Cc2ccc(OC)c(OC)c2)cc1OC` (stereo not drawn), the viability (% of DMSO control) was 122% [at 5.15 µM].
Consider `COc1cc(-c2nn(C3CCC(N4CCN(C(C)=O)CC4)CC3)c3ncnc(N)c23)ccc1NC(=O)c1cc2ccccc2n1C` (stereo not drawn), for which the Potency was 5260 nM (active).
`COC(=O)Nc1ccc(-c2nc(N3CCOCC3)c3cnn(C4CCN(Cc5cccnc5)CC4)c3n2)cc1`: the Potency was 46.9 nM (active).
Same read-out and setting: the value for `O=C(NC1CCNCC1)c1[nH]ncc1NC(=O)c1c(Cl)cccc1Cl` was 83.3 nM (active); that for `CCN(CC)CCCCNc1ncc2cc(-c3cc(OC)cc(OC)c3)c(NC(=O)NC(C)(C)C)nc2n1` was 20900 nM (active).
Turning to `Cc1ccc(-c2ncn(-c3ccc(Nc4nccc(-c5cccc(N6CCOCC6)c5)n4)cc3)n2)cn1`, the Potency is 132 nM (active).
On the same count and under the same terms, the value for `CN(c1ncccc1CNc1nc(Nc2ccc3c(c2)CC(=O)N3)ncc1C(F)(F)F)S(C)(=O)=O` was 5900 nM (active); that for `CN1CC[C@@H](c2c(O)cc(O)c3c(=O)cc(-c4ccccc4Cl)oc23)[C@@H](O)C1` was 33.2 nM (active); that for `Cn1c2cc(S(C)=O)sc2c2cnn(Cc3cccc(N)c3)c(=O)c21` (stereo not drawn) was “inactive”.
As to `O=c1[nH]c(=O)n(C2CCCO2)cc1F` (stereo not drawn), the Potency result was “inactive”.
As for `C[C@@H](Oc1cc(-n2cnc3ccc(CN4CCN(C)CC4)cc32)sc1C(N)=O)c1ccccc1C(F)(F)F`, the Potency was 33.2 nM (active).
The same measure, in the same setting: the value for `CC1COC2(CCN(c3nc(=O)c4cc(C(F)(F)F)cc([N+](=O)[O-])c4s3)CC2)O1` (stereo not drawn) was “inactive”; that for `Cc1cn2c(-c3cn[nH]c3)cnc2c(Nc2ccc(C(=O)N3CCNCC3)cc2F)n1` was 16600 nM (active).
As to `COC(=O)C1=C(C)NC(C)=C(C(=O)OCCN2CCN(C(c3ccccc3)c3ccccc3)CC2)C1c1cccc([N+](=O)[O-])c1` (stereo not drawn), the Potency entry is “inactive”.
Regarding `COc1cccc(Nc2c(C(N)=O)cnc3c(C)cc(S(=O)(=O)c4cccc(C(=O)N(C)C)c4)cc23)c1`, the Potency entry is “inactive”.
For `COCCn1c2c([n+](Cc3cnccn3)c1C)C(=O)c1ccccc1C2=O`, the Potency is 10.5 nM (active).
Regarding `c1cc(-c2cnn3cc(-c4ccc(OCCN5CCCCC5)cc4)cnc23)ccn1`, the Potency is 11800 nM (active).
Regarding `CC(=O)SC[C@@H](C)C(=O)N1CCC[C@H]1C(=O)N[C@@H](Cc1ccccc1)C(=O)O`, the Potency entry was “inactive”.
Consider `C[C@@H]1COC(Nc2ccc3ncnc(Nc4ccc(OCc5nccs5)c(Cl)c4)c3c2)=N1`, for which the Potency is 16600 nM (active).
In the case of `COc1cc2ncn(-c3cc(OCc4ccccc4C(F)(F)F)c(C(N)=O)s3)c2cc1OC`, the Potency is 5260 nM (active).
For `CC(C)c1ccc(Cn2ccc3c4c(N)nc(NC5CC5)nc4ccc32)cc1`, the Potency was 4180 nM (active).
Still for that read-out and setting: under `CCN1CCN(CC(=O)Nc2ccc(-c3cccc4c(=O)cc(N5CCOCC5)oc34)c3sc4ccccc4c23)CC1` stands 1480 nM (active); under `C=CC(=O)Nc1cc2c(Nc3ccc(F)c(Cl)c3)ncnc2cc1C#CC(C)(C)N1CCN(C)CC1`, 3720 nM (active); under `COC(=O)C[C@](O)(CCCC(C)(C)O)C(=O)O[C@@H]1C(OC)=C[C@]23CCCN2CCc2cc4c(cc2[C@H]13)OCO4`, “inactive”.
On the same count and under the same terms, under `CN[C@H]1CCc2cc(OC)c(OC)c(OC)c2-c2ccc(OC)c(=O)cc21` stands “inactive”; under `COC(=O)Nc1nc2ccc(C(=O)c3ccc(F)cc3)cc2[nH]1`, 264 nM (active); under `CC(C)c1cc(C(=O)N2Cc3ccc(CN4CCN(C)CC4)cc3C2)c(O)cc1O`, 296 nM (active).
Turning to `Cc1c(Cn2c(C)nc3c(C(=O)O)cc(N4CCOCC4)cc32)cccc1C(F)(F)F`, the Potency is 5900 nM (active).
With `Cc1nc2cnc3ccc(C#Cc4cccnc4)cc3c2n1-c1ccc(C(C)(C)C#N)cc1`, the Potency was 118 nM (active).

These data come from PubChem BioAssay (NCATS).
